Where “and” joins values, the source holds several entries; their conditions need not be identical. Identical values can stand only once. About 83,000 compounds went through this panel and 20% of them were active in at least one assay; those are over-represented in the sample as a whole.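 Note: values are percent growth. 100 is the growth of untreated cells, values between 100 and 0 indicate rising inhibition; between -100 and 0 indicates cell death.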 Calls of active or inactive are those of the source. The calls were made as follows: active = growth percent below 10; inactive = the rest.
These compounds were tested on MOLT-4 leukemia (assay: NCI-60 one-dose screen, 48 h (100 = growth as untreated, 0 = no growth, -100 = all killed)). Details: 10 µM.

Structure (SMILES) | growth
Cn1c(O)c(N=O)c(=O)n(C)c1=O | 101% (inactive) and 99.9% (inactive)
NNc1ccccc1 | 73.1% (inactive)
O=C1C=Cc2ccccc2C1=O | 95.2% (inactive)
COc1cc(/C=C/[N+](=O)[O-])cc(Br)c1OC | 10% (inactive)
C[C@]12CC[C@H]3[C@@H](CCC4=CC(=O)CC[C@@H]43)[C@@H]1CC[C@@H]2OC(=O)N(CCCl)N=O | 12.8% (inactive)
Cc1cc(C(C)(C)c2ccc(O)c(C)c2)ccc1O | 78.9% (inactive)
CC[C@@H](C)[C@@H]1NC(=O)C(NC(=O)C(CC(C)C)N(C)C(=O)C2CCCN2C(=O)C(C)O)C(C)OC(=O)C(Cc2ccc(OC)cc2)N(C)C(=O)C2CCCN2C(=O)C(CC(C)C)NC(=O)C(C)C(=O)C(C(C)C)OC(=O)C[C@H]1O (stereo partly specified) | -15.8% (active)
S=C=NCCc1ccccc1 | 53.4% (inactive)
O=C1CCC(=O)N1SC(Cl)(Cl)Cl | 90.4% (inactive)
O=[N+]([O-])c1cc[n+]([O-])c2ccccc12 | 3.5% (active)
O=C(CBr)Nc1ccccc1 | 42.6% (inactive)
CN(C)CC1(N)C(=O)NC(=O)NC1=O | 99% (inactive)
C/C(=C\c1ccc(Cl)c(Cl)c1)[N+](=O)[O-] | 4.34% (active) and 79.2% (inactive)
O=[N+]([O-])c1ccc(N(CCO)CCO)c2c1no[n+]2[O-] | -24.4% (active)
O=[N+]([O-])c1ccc(N2CCOCC2)c2c1no[n+]2[O-] | 3.12% (active)
C/C1=C\[C@H](C)C[C@H](C)OC(=O)C[C@H](c2ccc(O)cc2)NC(=O)[C@@H](Cc2c(Br)[nH]c3ccccc23)N(C)C(=O)[C@H](C)NC(=O)[C@@H](C)C1 | 2.89% (active)
COc1ccc(/C=C\[N+](=O)[O-])cc1OC | 85.7% (inactive) and 65.5% (inactive)
[O-][n+]1ccccc1S | 32.1% (inactive)
COC12c3c(C)cc(O)c4c(=O)occ(c34)C(=O)C1C13COC(=O)c4c(O)cc(C)c(c41)C(=O)C2C3OC(C)=O (stereo unspecified) | 102% (inactive)
COC(=O)C1C(O)C(C)C(O)C(C)/C=C\C=C(C)C(=O)Nc2c(C)c(OC(C)=O)c3c(c2O)C(=O)C(C)=C2OCOC(=C23)C(C)=CC(C)(O)C(O)C(C)C1O (stereo unspecified) | 51.9% (inactive)
C=C1C(=O)O[C@@H]2C[C@@H](C)[C@@H]3C=CC(=O)[C@@]3(C)[C@@H](O)[C@H]12 | -48.5% (active)
CC/C(=C/c1ccc(OC)cc1)[N+](=O)[O-] | 3.8% (active)
CCOP(=O)(OCC)/C(C#N)=C/c1ccc(Br)cc1 | 92% (inactive)
O=[N+]([O-])/C=C/c1ccc(Cl)cc1[N+](=O)[O-] | 2.69% (active)
Oc1c(Cl)cc(Cl)c2ccccc12.[Cu+2] | 70.7% (inactive)
CN(CCCl)c1ccc(/C=C/C2=[N+](C)c3ccccc3C2(C)C)cc1 | -13.1% (active)
Cc1ccc(NC(=O)CBr)cc1 | 98.4% (inactive)
COC(C(=O)C(O)C(C)O)C1Cc2cc3cc(OC4CC(OC(C)=O)C(OC5CC(O)C(OC)C(C)O5)C(C)O4)cc(O)c3c(O)c2C(=O)C1OC1CC(OC2CC(OC3CC(C)(O)C(OC(=O)C(C)C)C(C)O3)C(O)C(C)O2)C(O)C(C)O1 (stereo unspecified) | -25.4% (active)

What follows are compounds tested on SR leukemia in the same assay as above. Details: 10 µM.

Structure (SMILES) | growth
Cn1c(O)c(N=O)c(=O)n(C)c1=O | 103% (inactive) and 80% (inactive)
NNc1ccccc1 | 53% (inactive)
O=C1C=Cc2ccccc2C1=O | 61.8% (inactive)
COc1cc(/C=C/[N+](=O)[O-])cc(Br)c1OC | -5.8% (active)
Cc1cc(C(C)(C)c2ccc(O)c(C)c2)ccc1O | 92.2% (inactive)
CC[C@@H](C)[C@@H]1NC(=O)C(NC(=O)C(CC(C)C)N(C)C(=O)C2CCCN2C(=O)C(C)O)C(C)OC(=O)C(Cc2ccc(OC)cc2)N(C)C(=O)C2CCCN2C(=O)C(CC(C)C)NC(=O)C(C)C(=O)C(C(C)C)OC(=O)C[C@H]1O (stereo partly specified) | 1.46% (active)
S=C=NCCc1ccccc1 | 6.81% (active)
O=C1CCC(=O)N1SC(Cl)(Cl)Cl | 95.2% (inactive)
O=C(CBr)Nc1ccccc1 | 48.1% (inactive)
CN(C)CC1(N)C(=O)NC(=O)NC1=O | 101% (inactive)
C/C(=C\c1ccc(Cl)c(Cl)c1)[N+](=O)[O-] | 12.3% (inactive) and 88.6% (inactive)
C/C1=C\[C@H](C)C[C@H](C)OC(=O)C[C@H](c2ccc(O)cc2)NC(=O)[C@@H](Cc2c(Br)[nH]c3ccccc23)N(C)C(=O)[C@H](C)NC(=O)[C@@H](C)C1 | -3.88% (active)
COc1ccc(/C=C\[N+](=O)[O-])cc1OC | 16.6% (inactive) and -16.1% (active)
[O-][n+]1ccccc1S | 7.55% (active)
COC12c3c(C)cc(O)c4c(=O)occ(c34)C(=O)C1C13COC(=O)c4c(O)cc(C)c(c41)C(=O)C2C3OC(C)=O (stereo unspecified) | 92.4% (inactive)
COC(=O)C1C(O)C(C)C(O)C(C)/C=C\C=C(C)C(=O)Nc2c(C)c(OC(C)=O)c3c(c2O)C(=O)C(C)=C2OCOC(=C23)C(C)=CC(C)(O)C(O)C(C)C1O (stereo unspecified) | 49.3% (inactive)
C=C1C(=O)O[C@@H]2C[C@@H](C)[C@@H]3C=CC(=O)[C@@]3(C)[C@@H](O)[C@H]12 | -11.7% (active)
CC/C(=C/c1ccc(OC)cc1)[N+](=O)[O-] | 1.84% (active)
O=[N+]([O-])/C=C/c1ccc(Cl)cc1[N+](=O)[O-] | 4.94% (active)
Oc1c(Cl)cc(Cl)c2ccccc12.[Cu+2] | 31.4% (inactive)
CN(CCCl)c1ccc(/C=C/C2=[N+](C)c3ccccc3C2(C)C)cc1 | 12.3% (inactive)
Cc1ccc(NC(=O)CBr)cc1 | 89.5% (inactive)
COC(C(=O)C(O)C(C)O)C1Cc2cc3cc(OC4CC(OC(C)=O)C(OC5CC(O)C(OC)C(C)O5)C(C)O4)cc(O)c3c(O)c2C(=O)C1OC1CC(OC2CC(OC3CC(C)(O)C(OC(=O)C(C)C)C(C)O3)C(O)C(C)O2)C(O)C(C)O1 (stereo unspecified) | -23.4% (active)

Source: PubChem BioAssay (NCI)
